Results from PMC4336329 (PLoS ONE, 2015).
Hit rate of the full screen: of about 310,000 compounds, about 14,000 (4.5%) showed an effect of 50% or more. Effects have a minus sign here. The entries come from a sample that favours strong results as a whole.

Target: human ether-à-go-go-related gene (hERG) potassium channel (human, UniProt Q12809)
Experiment: primary screen, population patch clamp on CHO cells stably expressing hERG; higher = less effect of the substance
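Note: peak tail current of the secondary pulse compared with the same well before compound.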

Sequence of human ether-à-go-go-related gene (hERG) potassium channel (Q12809 whole entry, looked up): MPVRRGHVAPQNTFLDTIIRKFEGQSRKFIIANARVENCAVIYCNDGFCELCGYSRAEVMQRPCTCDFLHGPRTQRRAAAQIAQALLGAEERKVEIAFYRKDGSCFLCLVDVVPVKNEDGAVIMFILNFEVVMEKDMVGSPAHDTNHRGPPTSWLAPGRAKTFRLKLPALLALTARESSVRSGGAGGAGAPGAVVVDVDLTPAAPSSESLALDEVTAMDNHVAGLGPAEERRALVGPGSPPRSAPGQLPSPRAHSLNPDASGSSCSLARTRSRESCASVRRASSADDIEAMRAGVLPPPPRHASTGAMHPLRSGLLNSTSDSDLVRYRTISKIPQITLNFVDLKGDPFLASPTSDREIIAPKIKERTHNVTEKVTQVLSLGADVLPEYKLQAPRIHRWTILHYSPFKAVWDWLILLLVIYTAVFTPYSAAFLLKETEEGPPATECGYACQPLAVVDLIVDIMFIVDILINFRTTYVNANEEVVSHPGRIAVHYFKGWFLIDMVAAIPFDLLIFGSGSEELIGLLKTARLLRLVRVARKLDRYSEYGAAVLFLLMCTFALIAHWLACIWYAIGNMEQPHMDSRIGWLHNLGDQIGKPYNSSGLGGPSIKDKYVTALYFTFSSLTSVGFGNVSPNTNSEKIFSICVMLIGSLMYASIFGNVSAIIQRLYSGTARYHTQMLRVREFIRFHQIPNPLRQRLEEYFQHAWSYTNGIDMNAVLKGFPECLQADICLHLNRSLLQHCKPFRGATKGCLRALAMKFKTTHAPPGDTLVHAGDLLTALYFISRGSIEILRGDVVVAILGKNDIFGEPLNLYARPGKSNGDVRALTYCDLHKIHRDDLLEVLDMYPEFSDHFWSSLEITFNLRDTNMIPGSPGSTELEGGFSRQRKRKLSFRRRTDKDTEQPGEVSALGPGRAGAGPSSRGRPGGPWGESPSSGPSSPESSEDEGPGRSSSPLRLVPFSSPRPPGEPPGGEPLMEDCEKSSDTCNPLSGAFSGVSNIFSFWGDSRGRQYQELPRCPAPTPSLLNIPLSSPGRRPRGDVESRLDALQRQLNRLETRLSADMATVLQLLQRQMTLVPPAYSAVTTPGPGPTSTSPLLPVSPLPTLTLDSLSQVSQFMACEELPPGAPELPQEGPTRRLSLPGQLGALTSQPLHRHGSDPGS

Row | Structure (SMILES) | hERG current change (%, negative = inhibition) at 10uM
1 | COc1ccc(S(=O)(=O)Nc2ccccn2)cc1 | 13.8%
2 | O=C(N/N=C\c1ccc(Cl)s1)c1ccc(Cn2cccn2)o1 | -57.2%
3 | Fc1ccc(C2=CCN(C(c3cccs3)c3nnnn3CCc3ccccc3)CC2)cc1 (stereo not drawn) | -0.341%
4 | CCSc1ccc2nnc(-c3ccc(F)cc3)n2n1 | -55.6%
5 | CC/C(=N\NC(=O)C1CC1)c1cccc(Cl)c1 | 30.9%
6 | O=C(COC(=O)c1cc([N+](=O)[O-])ccc1N1CCOCC1)Nc1ncc(Cl)cc1Cl | -29.2%
7 | Cc1nn(CCC(=O)NNC(=S)NCC(C)C)c(C)c1Br | 14%
8 | Cc1cc2nc(-c3ccc(=O)[nH]c3)n(Cc3ccccc3)c2cc1C | -35.2%
9 | CCN1CCN(c2nc(N)c([N+](=O)[O-])c(Nc3ccc(C)cc3)n2)CC1 | -68.9%
10 | O=C(NC1CCCCC1)C(c1ccccc1F)N(Cc1ccco1)C(=O)c1ccccn1 (stereo not drawn) | -4.03%
11 | CCN(CC)CCCN(C(=O)c1ccc(OC)cc1)c1nc(-c2ccc(OC)cc2)cs1 | -73.7%
12 | CCOC(=O)c1c(NC(=O)CSc2nnc(Cc3ccccc3)o2)sc(C)c1C | 13.8%
13 | COc1ccccc1C(=O)Nc1ccccc1N1CCCCC1 | -22.4%
14 | COc1ccc(C(=O)NC2CCc3ccccc32)cc1OC1CCN(C(C)=O)CC1 (stereo not drawn) | -0.012%
15 | CCN1CCN(C(=O)CCc2nnc(CCCCc3ccccc3)o2)[C@@H](C)C1=O | 16.5%
16 | CC(C)c1ccc(NC(=O)COC(=O)c2cc(=O)[nH]c3ccccc23)cc1 | -8.12%
17 | COc1ccc(NC(=S)N2CCN(C(=O)c3ccco3)CC2)cc1 | -6.29%
18 | Cc1ccc(SCCN2CCN(CCc3ccccc3)CCC2=O)cc1 | -69.6%
19 | CCCc1ccc(OCc2ccc(C(=O)O)o2)c(OC)c1 | 8.51%

Row | Structure (SMILES) | hERG current change (%, negative = inhibition) at 10uM
20 | O=C(Nc1ccc(N2CCCCC2)cc1)c1cccnc1Cl | 13.4%
21 | COc1cccc(CN(C)CC(O)COC(c2ccccc2)c2ccccc2C)c1 (stereo not drawn) | -72.1%
22 | CC(C)(C)c1ccc(CN(Cc2ccccc2)C(c2ccccn2)c2nnnn2C(C)(C)C)cc1 (stereo not drawn) | 2.44%
23 | CCn1c(=O)c(C(=O)CN2CCc3ccccc32)c(N)n(Cc2ccccc2)c1=O | 19%
24 | O=C(NCc1ccc2c(c1)OCO2)C1CCC(=O)N1C1CCCCC1 (stereo not drawn) | -9.26%
25 | CC(/C=N/NC(=O)c1nnn(-c2nonc2N)c1C(C)C)=C\c1ccco1 | 8.07%
26 | CCN1CCN(CCCNC(=O)c2cc3c(s2)-c2ccccc2OC3)CC1 | -66.7%
27 | CCC(C(=O)N1CC2(C)CC1CC(C)(C)C2)N1C(=O)c2ccccc2C1=O (stereo not drawn) | -18.3%
28 | O=C1NC(=S)N/C1=C/c1cc([N+](=O)[O-])ccc1N1CCOCC1 | -62.9%
29 | O=C(CSc1nc2ccccc2c(=O)n1-c1ccc(F)c(Cl)c1)Nc1cccc(S(=O)(=O)N2CCOCC2)c1 | 21.8%
30 | COc1ccc(-c2[nH]ncc2CN2CCN(c3ccc(F)cc3)CC2)cc1 | -45.7%
31 | Cc1ccc(CNC(=O)C2CC(=O)OC23CCCC3)c(C)c1 (stereo not drawn) | -0.109%
32 | O=C1CCCC2=C1C(c1ccco1)Nc1ccc(C(=O)c3ccccc3)cc1N2 (stereo not drawn) | 6.94%
33 | Cc1cc(C)n(-c2cc(N3CCN(C(=O)c4ccccc4C)CC3)ccc2[N+](=O)[O-])n1 | -52.7%
34 | CN1CCN(C(=O)N2c3ccccc3CCc3ccccc32)CC1 | 11.9%
35 | O=C(O)C12C[C@H]3C[C@@H](C1)CC(n1ncc(N4CCN(c5ccccc5)CC4)c(Cl)c1=O)(C3)C2 | 9.94%
36 | CN1OC(Cn2cc(C#N)c(=O)n(C)c2=O)CC1c1ccccc1 (stereo not drawn) | 12.5%
37 | CCCOc1ccc(/C=C2\SC(N)=NC2=O)cc1OC | 3.66%
38 | CN1CCN(C(=O)c2ccccc2N(Cc2ccccc2)S(=O)(=O)c2ccccc2)CC1 | -8.4%

Row | Structure (SMILES) | hERG current change (%, negative = inhibition) at 10uM
39 | O=C(COC(=O)COc1ccc2ccccc2c1)Nc1cc(C(F)(F)F)ccc1N1CCOCC1 | 7.69%
40 | Cc1cc(N/N=C/c2ccccc2F)c2ccccc2n1 | 9.06%
41 | Cc1occc1-c1nnc(SCC(=O)NCCc2ccccc2)n1Cc1ccccc1 | -81.1%
42 | Cc1cccc(OCC(O)CN2CCNCC2)c1.Cl (stereo not drawn) | 26.5%
43 | CC1CCN(S(=O)(=O)c2cn(CC(=O)N3CCN(c4cccc(C(F)(F)F)c4)CC3)cn2)CC1 | -54%
44 | COc1ccc(NCc2ccc([N+](=O)[O-])s2)cc1 | -13.6%
45 | CC[n+]1c(/C=C/C=C/N(C(C)=O)c2ccccc2)sc2cc(OC)ccc21.[I-] | -32.8%
46 | Nc1nc(N)nc(-c2cc(C(F)(F)F)ccc2Cl)n1 | 11.9%
47 | COc1cc(CNCc2cccs2)ccc1OCc1ccccc1.Cl | -31.8%
48 | COC(=O)c1ccc(OC)c(CSc2nnc(COc3ccc(OC)cc3)o2)c1 | -27.1%
49 | COc1ccc(NS(=O)(=O)c2cccc3cccnc23)cc1OC | 24.2%
50 | COc1ccc(N2CCN(C(=O)c3cc4c(C)nc5ccccc5c4o3)CC2)cc1 | -47%
51 | NC1=NC(=O)/C(=C\c2ccco2)S1 | 19.2%
52 | COc1ccccc1-n1cc2ccc([N+](=O)[O-])cc2n1 | 8.8%
53 | CCOC(=O)N1CCC(N2Cc3cccc(C(=O)N4CCN(C5CCCCC5)CC4)c3C2=O)CC1 | -62.4%
54 | CCOc1cc2c(cc1OCC)-n1cccc1C(c1ccc(OC(F)F)cc1)NC2.Cl (stereo not drawn) | -65.3%
55 | Cc1ccnc(Nc2nc3ccccc3s2)n1 | -4.71%
56 | CS(=O)(=O)O.OC(CCN1CCCCC1)(c1ccccc1)c1ccccc1 | -36.2%
57 | Cc1ccc(CNC(=O)C2CCCN(c3ncnc4c3nc3n4CCCCC3)C2)cc1 (stereo not drawn) | -49%
